Experimental data: PubChem BioAssay AID720509 (The Scripps Research Institute Molecular Screening Center, 2013)
Among all 370,000 compounds or so, about 760 (0.21%) were called active.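 The calls were made as follows: active = inhibition above a per-campaign cutoff: mean of compounds within control limits plus 3 SD (cut at about 15% in these data); inactive = the rest.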 Shown is part of a subset that was picked to be rich in actives.

The molecules below were run against Fibrinogen beta chain (Homo sapiens) (UniProt P02675) (assay: small molecules displacing Tn6 from DD(E) complex – biochemical, fluorescence polarization, human fibrin, Tn6 probe, primary screen (AID 720509;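 also: 0% = median of all compound wells on the plate and 100% = blocking peptide control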)). Settings: Fibrin DD(E) TRITC-Tn6 fluorescence polarization displacement; at 8.3 µM; active compounds read high.
Fibrinogen beta chain (Homo sapiens), sequence (P02675 whole entry, looked up): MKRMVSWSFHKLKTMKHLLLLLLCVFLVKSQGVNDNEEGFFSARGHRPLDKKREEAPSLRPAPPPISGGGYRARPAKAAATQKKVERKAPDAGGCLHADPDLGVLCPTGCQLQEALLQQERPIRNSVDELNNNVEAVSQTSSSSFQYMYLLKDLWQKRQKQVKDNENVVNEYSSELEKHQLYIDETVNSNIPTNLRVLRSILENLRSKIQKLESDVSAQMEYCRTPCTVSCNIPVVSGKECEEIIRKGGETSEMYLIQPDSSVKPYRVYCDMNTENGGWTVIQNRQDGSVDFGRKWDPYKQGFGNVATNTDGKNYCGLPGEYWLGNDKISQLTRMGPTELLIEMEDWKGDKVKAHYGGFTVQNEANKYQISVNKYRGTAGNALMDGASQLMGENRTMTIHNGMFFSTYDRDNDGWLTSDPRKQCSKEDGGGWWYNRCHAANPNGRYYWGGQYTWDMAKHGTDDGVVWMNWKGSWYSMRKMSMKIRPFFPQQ

Compound	inhibition
CCCNC(=O)c1cc(C2CCCN(C(=O)c3ccc4c(c3)CCO4)C2)on1 (centres undefined)	2.19% (inactive)
COc1cccc(NC(=O)C2(C)CCN2Cc2ccccc2Cl)c1 (centres undefined)	0.5% (inactive)
Cc1ccc(C(=O)Cc2nnc(C)s2)cc1	-0.99% (inactive)
Cc1cc(=O)oc(C)c1C(=O)NCCN(C)Cc1ccccc1	-1.95% (inactive)
CC(=O)N/C(=C\c1ccc(F)cc1)C(=O)NC(Cc1ccccc1)C(=O)O (centres undefined)	2.99% (inactive)
N#Cc1ccc(S(=O)(=O)NCC(=O)OCC(=O)NCCc2ccccc2)cc1	-8.48% (inactive)
Cc1cc(=O)oc(C)c1C(=O)Nc1cnc2ccccc2c1	-3.11% (inactive)
COc1ccc(N(CC(=O)NC2CCCCC2)S(=O)(=O)c2c(C)[nH]c(=O)[nH]c2=O)cc1	6% (inactive)
COC(=O)C1=C(C)N(c2ccc(C)cc2)/C(=C/c2ccc(O)cc2)C1=O	1.49% (inactive)
Cc1nc2nc3c(cn2n1)C(=O)CC(c1ccccc1)C3 (centres undefined)	4.63% (inactive)
COc1cc(NC(=S)NNC(=O)CC(C)C)c(OC)cc1Cl	9.57% (inactive)
Cc1ccc(CNC(=O)Cc2cn(C)c3ccccc23)cc1	-3.12% (inactive)
COc1ccc(NC(=O)c2cc([N+](=O)[O-])ccc2NC(=O)CNC2CCCCC2C)c(OC)c1 (centres undefined)	-3.72% (inactive)
COc1ccc(CCNC(=O)C(=O)NCC2CCCN2S(=O)(=O)c2cccs2)cc1OC (centres undefined)	-8.21% (inactive)
Cc1cccc(NS(=O)(=O)c2cc(Cl)ccc2Cl)n1	1.49% (inactive)
Cc1ccc(S(=O)(=O)NC2(C(F)(F)F)NC(=O)N(CCc3ccccc3)C2=O)cc1 (centres undefined)	1.91% (inactive)
Cn1c(SCC(=O)NC2CCCCC2)nnc1-c1ccc(N)cc1	1.64% (inactive)
O=C1CCc2cc(S(=O)(=O)N3CCC(C(=O)NCc4ccccc4Cl)CC3)ccc2N1	-0.95% (inactive)
Cc1noc(C)c1CSCC(=O)Nc1ccc(Br)cc1Cl	-5.8% (inactive)
O=C(Nc1cccc(-c2nc3ccccc3[nH]2)c1)c1ccc(C(=O)Nc2cccc(-c3nc4ccccc4[nH]3)c2)cc1	19.9% (active)
Cc1ccc(Nc2nc(CSc3nnc(-c4ccncc4)n3-c3ccccc3C)cs2)cc1	-3.59% (inactive)
O=C(NCC1CCCO1)c1ccccc1-c1nc(-c2ccccc2Cl)no1 (centres undefined)	8.29% (inactive)
CCOC(=O)C(C)Oc1cccc2c(=O)n(CC(=O)N3CCc4ccccc43)ccc12 (centres undefined)	-1.79% (inactive)

Compound	inhibition
O=C(NC1CCc2ccccc21)C12CN(Cc3ccccc3)CC1C(c1cccc([N+](=O)[O-])c1)=NO2 (centres undefined)	1.76% (inactive)
CCC1CCCCN1S(=O)(=O)Cc1ccccc1Cl (centres undefined)	-7.39% (inactive)
COCC(C)n1c(C)cc(C(=O)COc2ccc(C)nc2[N+](=O)[O-])c1C (centres undefined)	2.28% (inactive)
COc1ccc(N2C(=O)NC(NS(=O)(=O)c3ccc(Cl)cc3)(C(F)(F)F)C2=O)cc1 (centres undefined)	16.5% (active)
Cc1cccc(N(C(=O)c2csnn2)C(C(=O)NCc2ccccc2)c2ccncc2)c1 (centres undefined)	1% (inactive)
N#Cc1ccc(COC(=O)Cn2nnc(-c3ccccc3)n2)cc1	0.38% (inactive)
Cc1oc2nc(SCC(=O)NCc3cccnc3)nc(N)c2c1C	7.93% (inactive)
O=C(Nc1nsc(-c2ccccc2)n1)c1ccncc1	1.55% (inactive)
CCOc1ccc(C(=O)Nc2cccc(-c3ccc4nncn4n3)c2)cc1	12.2% (inactive)
COC(=O)[C@@H]1CCCN1C(=O)c1cc(COc2cccc3cccnc23)on1	7.18% (inactive)
O=C(NCc1ccccc1)c1ccc(CNc2c(N3CCCC3)c(=O)c2=O)cc1	-2.33% (inactive)
O=C(Nc1ccc(N2CCOCC2)cc1)c1cccc2c(-c3ccc(F)c(F)c3)coc12	-1.54% (inactive)
Cc1ccc(OCCNC(=O)c2cccc(S(=O)(=O)N3CCN(Cc4ccccc4)CC3)c2)cc1	4.41% (inactive)
C[C@H](CO)N1C[C@H](C)[C@@H](CN(C)Cc2ccc(-c3ccccc3)cc2)Oc2ccc(NC(=O)Cn3cnnn3)cc2C1=O	4.05% (inactive)
COC(=O)c1cc(=O)n(-c2c(Cl)cc(C(F)(F)F)cc2Cl)[nH]1	0.92% (inactive)
Cc1cc(-c2nnc(SCC(=O)Nc3ccc(S(N)(=O)=O)cc3)n2N)n[nH]1	-3.55% (inactive)
COC(=O)C1=C(C)NC(=S)NC1c1ccc(OC)cc1 (centres undefined)	0.81% (inactive)
COc1ccc(CC(=O)Nc2c3c(nn2-c2cccc(Cl)c2)CS(=O)C3)cc1 (centres undefined)	-10.3% (inactive)
Cc1c(C(=O)NCCCc2ccccc2)cccc1[N+](=O)[O-]	7.53% (inactive)
NS(=O)(=O)c1ccc(NC(=O)/C=C/c2ccccc2Cl)cc1	-10.6% (inactive)
O=C(Cc1c(Cl)cccc1Cl)NC1CC1	6.01% (inactive)
O=c1[nH]n(-c2ccc([N+](=O)[O-])cc2)c(=O)c2ccccc12	27.3% (active)
Cc1cc([N+](=O)[O-])nn1Cc1ccc(F)cc1	-0.46% (inactive)

Compound	inhibition
Cc1cc(C)c2nc(NC(=O)C3CCCO3)sc2c1 (centres undefined)	15.3% (active)
COc1cc(NC(=O)c2ccc(CNc3c(N4CCCC4)c(=O)c3=O)cc2)cc(OC)c1OC	17.7% (active)
O=C(c1c(F)cccc1F)N1CCN(c2ncc(Br)cn2)CC1	-1.65% (inactive)
O=C(CN1C(=O)NC2(CCCCCC2)C1=O)NCc1cccs1	-0.57% (inactive)
O=S(=O)(NCC1CN(S(=O)(=O)c2ccc3c(c2)OCCO3)C1)c1c(F)cccc1F	0.97% (inactive)
CCn1nnc2cc(C(=O)Nc3ccc(C(=O)OC(C)C)cc3)ccc21	-3.39% (inactive)
CC(C)CSc1nnc(-c2cccnc2)n1Cc1ccccc1	-2.2% (inactive)
Cc1ccccc1N(C(=O)Cc1cccs1)C(C(=O)NC1CCCCC1)c1cn(C)nc1C (centres undefined)	-5.36% (inactive)
COc1ccc(C(CNC(=O)c2ccc(OCc3cscn3)cc2)N2CCCC2)cc1 (centres undefined)	2.19% (inactive)
COc1ccc(S(=O)(=O)NC2(C(F)(F)F)N=C3SCCN3C2=O)cc1 (centres undefined)	3.58% (inactive)
COc1ccc(C)cc1NC(=S)Nc1ccccc1SC	-8.72% (inactive)
CCCCNC(=O)C[C@@H]1C[C@@]2(C(=O)OCC)CCC=C2N(Cc2ccco2)C1=O	3.81% (inactive)
N#CC1=C(N)Oc2c(sc3ccccc23)C1c1ccco1 (centres undefined)	3.91% (inactive)
COc1ccc(NC(=S)N2N=CCC2c2ccccc2)cc1 (centres undefined)	4.08% (inactive)
C[C@@H]1CN([C@H](C)CO)S(=O)(=O)c2ccc(C#CC3CCCCC3)cc2O[C@H]1CN(C)C(=O)Cc1ccncc1	2.11% (inactive)
CC(C)Nc1ccc(-n2nc3ccccc3[n+]2[O-])cc1	-1.03% (inactive)
CCc1nc2c(OCc3ccc(C(F)(F)F)cc3)cccn2c1N(C)C(=O)CC(C)C	3.22% (inactive)
CCOc1cccc(-c2nnc(SCC(=O)NC3CC3)n2C)c1	6.34% (inactive)
COc1ccccc1C(=O)COC(=O)CSCC(=O)Nc1cc(C)on1	0.48% (inactive)
CN(C)c1cccc(NC(=O)c2ccc(-c3ccc(F)c(F)c3)c3ccoc23)c1	-0.65% (inactive)
CCCCNC(=O)OC1CC2CC1[C@H]1CCCCN1C2=O (some centres undefined)	-8.63% (inactive)
CCCCNC(=O)Nc1c(C)cc(SC#N)cc1C	-1.9% (inactive)
O=C(NCCNc1ccccc1[N+](=O)[O-])c1ccccc1F	16.1% (active)

Compound	inhibition
Cc1ccc2c(c1)N(CC(=O)NCCCN1CCCCC1)C(=O)c1cccnc1O2	-7.1% (inactive)
OCCC1CN(Cc2ccc3nsnc3c2)CCN1C1CCCCC1 (centres undefined)	-12.1% (inactive)
CCOC(=O)N1CCN(Cc2nc3cc(NC(=O)CC)ccc3n2CC)CC1	-8.37% (inactive)
O=C(CSCc1ccc([N+](=O)[O-])cc1)NCCSCc1ccccc1	2.74% (inactive)
CC[C@@H]1CC2=C(C(=O)OC(C)(C)O2)[C@@H](CC)O1	-4.34% (inactive)
COc1ccccc1N(CCOc1ccccc1)S(=O)(=O)c1ccccc1	5.19% (inactive)
CSC1=NN(c2ccccc2)CN(c2ccccc2)N1C	-0.87% (inactive)
COc1ccc2c(c1)CC[C@@H]1[C@@H]2CC[C@]2(C)C(=O)CC[C@@H]12	5.66% (inactive)
Nc1nc(SCC(=O)NNc2c(Cl)cc(Cl)cc2Cl)n[nH]1	8.94% (inactive)
CN1CCN(C(=O)c2ccc(-c3cc4nc(NCc5cccnc5)n(C)c(=O)c4s3)cc2)CC1	-11.9% (inactive)
COc1ccc(S(=O)(=O)N(CCCN2CCCC2=O)Cc2cc3c(C)ccc(C)c3[nH]c2=O)cc1	-7.91% (inactive)
Cc1ccccc1OCC(=O)NCC(=O)OCC(=O)c1ccc2ccccc2c1	-2.48% (inactive)
COc1ccc2c(c1)c1ncn(Cc3ccccn3)c(=O)c1n2C	-7.12% (inactive)
COc1ccc(NS(=O)(=O)c2cc3c(cc2C)N(C(C)=O)CCO3)cc1	-0.74% (inactive)
CCc1cccc(CC)c1NC(=O)COc1ccccc1C(=O)c1cc(C#N)c(=O)n(C2CCCCC2)c1	-4.12% (inactive)
Cc1cc2cc(CNC(=O)c3ccc(S(=O)(=O)N4CCOCC4)cc3)ccc2[nH]1	16% (active)
N#CC(=C1SC=CS1)c1nc(-c2ccccc2)cs1	4.25% (inactive)
CSc1ccccc1NC(=O)c1cnc2sc(C)cn2c1=O	7.27% (inactive)
COc1ccc(-n2cnnc2SCC(=O)Nc2cccc(S(N)(=O)=O)c2)cc1	11.3% (inactive)
COc1ccc(C(=O)C2CCCN(S(=O)(=O)c3cccc(C)c3)C2)c(C)c1 (centres undefined)	-7.45% (inactive)
